Compound activity (PubChem)
LASV entry inh: blocks Lassa virus binding to or entry into cells; Lassa virus pseudotype entry inhibition, cell reporter; Potency, µM (doses to about 37.9 µM), hits mostly inhibitors; 300,000 tested, 1.2% active; calls by dose curve; tested in HEK293 cells; further: nearly all actives have a fitted effect of over 50% in size
HCV inh: HCV inhibition. Huh7.5.1 HCVcc-Cre infection, luciferase reporter, 44 h. Potency, µM (highest dose often 41.8 µM), actives largely listed as inhibitors. 340,000 tested, 3.4% active. AID 651820; active means well fitted inhibition curve with a large enough effect; inconclusive means small, poorly fitted or top-dose-only effect, or another doubt; inactive means no such curve, though single readings can be large or run the other way
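Infectious HCV cell culture screen: compound-treated cells (1,000/well, pre-plated 4 h) are infected with HCVcc-Cre at roughly 0.5 moi and grown 44 h. Infection is quantified by luciferase signal after 15 min substrate incubation at room temperature.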
VACV mCherry inh: vaccinia inhibition (mCherry reporter); Vaccinia virus mCherry reporter infection, fluorescence; Potency, µM (highest dose often 36.5 µM), most hits filed as inhibitors; 310,000 tested, 0.63% active; AID 720579; calls by dose curve; tested in A549 cells; further: nearly all actives have a fitted effect of over 35% in size
HCMV antiviral: inhibitors of human cytomegalovirus | HFF cells, HCMV-luciferase reporter, 72 h; stronger effect = lower value | activity change, negative = inhibition, % at 57.5 µM | 410,000 tested, 4.5% active | AID 1259415; in the data active means activity change below about -60%; inconclusive means no clear call, values can overlap the other calls; inactive means above about -39%
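Screen run at 2 compound doses on HFFs infected with reporter HCMV, MOI 1 PFU/cell. Luciferase activity from cell lysates at 72 h post infection gave inhibition relative to buffer-only and Salinomycin wells.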
Marburg entry inh: Marburg virus entry inhibition. Marburg virus pseudotyped entry inhibition, cell reporter. Potency, µM (titrated, usually from 37.8 µM), usual class: inhibitors. 300,000 tested, 1.8% active. AID 540276; calls by dose curve; tested in HEK293 cells
Vaccinia Venus: inhibitors of vaccinia virus (Venus reporter); Potency, µM (highest dose often 36.5 µM), usual class: inhibitors; Vaccinia virus Venus reporter expression, fluorescence; 330,000 tested, 0.46% active; calls by dose curve; tested in A549 cells; further: nearly all actives have a fitted effect of over 30% in size
Large screens that a line does not name were inactive. A selection: hits, their analogues and other compounds. The true share with any hit is near 7.8%.

O=C(c1ccc2c(c1)OCCO2)N1CCCCC1	LASV entry inh inconclusive (no result: VACV mCherry inh)
C/C(=N\NC(N)=O)C1(C)CCCCC1	none (no result: VACV mCherry inh, Vaccinia Venus)
CCOC(=O)c1c(C)[nH]c(C=O)c1Cc1cccc(Cl)c1	LASV entry inh 6.3µM, Marburg entry inh inconclusive, Vaccinia Venus inconclusive
CN1CCCC(CC2c3ccccc3Sc3ccccc32)C1 (centres undefined)	HCV inh 2.82µM (no result: LASV entry inh, Marburg entry inh)
Cc1cccc(-c2noc(-c3ccc(N4CCN(C)CC4)c([N+](=O)[O-])c3)n2)c1	HCMV antiviral -78 (no result: HCV inh)
OC1(c2cccnc2)CCN(Cc2ccc3c(c2)CN(Cc2cccc(F)c2F)CCO3)CC1	none (no result: LASV entry inh, HCV inh, HCMV antiviral, Marburg entry inh)
COc1ccccc1C1NC(=O)NC(C)=C1C(=O)Nc1cccc(C)c1C (centres undefined)	none (no result: LASV entry inh, Marburg entry inh)
COc1ccc(C(=O)NNc2ncnc3c2cnn3-c2cccc(Cl)c2)cc1OC	LASV entry inh inconclusive, VACV mCherry inh inconclusive, HCMV antiviral -86, Vaccinia Venus inconclusive (no result: HCV inh, Marburg entry inh)
Cc1ccc(C)c(N2CCN(c3nc4ccccc4n4c(C)nnc34)CC2)c1	none (no result: HCV inh, Marburg entry inh)
CN(C)CCCNC(=O)/C(=C\c1ccc(-c2ccc(Br)cc2)o1)NC(=O)c1ccccc1	LASV entry inh inconclusive, HCV inh inconclusive, VACV mCherry inh 11.2µM, HCMV antiviral inconclusive, Marburg entry inh inconclusive, Vaccinia Venus 12.6µM
CCOc1ccc(-n2c(=O)c3c4c(sc3n(CC(=O)NC(C)CC)c2=O)CCC4)cc1 (centres undefined)	Marburg entry inh inconclusive (no result: HCV inh)
COc1ccc(N2C(=O)C(CN3CCN(C)CC3)C2c2ccccc2)cc1 (centres undefined)	HCV inh 35.5µM, Marburg entry inh inconclusive (no result: VACV mCherry inh, Vaccinia Venus)
CC1=NN(c2nc3ccccc3[nH]2)C(=O)C1Cc1ccccc1 (centres undefined)	LASV entry inh inconclusive, HCV inh 3.55µM, Marburg entry inh inconclusive (no result: HCMV antiviral)
CC(C)=CCCC(C)=CCON=C1C[C@@H](O)[C@@H](O)[C@@H]2[C@H]3C(=O)N(c4cccc(Oc5ccccc5)c4)C(=O)[C@@H]3CC[C@H]12	none (no result: LASV entry inh, HCV inh, VACV mCherry inh, HCMV antiviral, Vaccinia Venus)
CCc1nn(CCCC(=O)N2CCN(c3cccc(OC)c3)CC2)c(=O)c2cc3occc3n12	LASV entry inh inconclusive (no result: HCV inh)
CCOc1ccc(NC(=O)c2nn(C)c3c2COc2ccccc2-3)cc1	none (no result: HCV inh)
COc1c(O)ccc(C2NC(=O)NC(C)=C2C(=O)Nc2ccccc2C)c1[N+](=O)[O-] (centres undefined)	HCMV antiviral -63.1
COc1cccc(NC(=O)Cn2c(=O)c3cccn3c3ccc(F)cc32)c1	HCMV antiviral -65 (no result: HCV inh, Marburg entry inh)
Cc1ccc(S(=O)(=O)N2CCN(c3ncnc4c3cnn4-c3ccccc3)CC2)cc1	none
CC(C)Sc1nc2sc3c(c2c(=O)n1-c1ccccc1)CCCC3	none (no result: HCV inh, Marburg entry inh)
Cc1nc2nc(SCC(=O)NCCc3ccc(Cl)cc3)nn2c(C)c1Cc1c(F)cccc1Cl	none (no result: HCV inh, Marburg entry inh)
O=C(COc1ccccc1)Nc1cccc(S(=O)(=O)N2CCCC2)c1	LASV entry inh inconclusive
COc1ccc2oc(-c3ccc(C)c(NC(=O)c4ccc(N5CCOCC5)c([N+](=O)[O-])c4)c3)nc2c1	HCMV antiviral -81.2 (no result: VACV mCherry inh, Vaccinia Venus)
COc1ccc(NC(=O)Nc2ccccc2OC)cc1	none
COc1ccccc1/C=N/NC(=O)c1ccc(N(C)S(=O)(=O)c2ccccc2)cc1	none (no result: LASV entry inh, VACV mCherry inh, Marburg entry inh, Vaccinia Venus)
COC(=O)C1Cc2ccccc2CN1C(=O)CCl (centres undefined)	LASV entry inh inconclusive, HCV inh inconclusive, HCMV antiviral inconclusive, Marburg entry inh 7.1µM, Vaccinia Venus inconclusive
CCCC(=O)N1CCN(c2ccc(NC(=O)c3ccc(N4CCCC4)c([N+](=O)[O-])c3)cc2Cl)CC1	HCV inh inconclusive, Marburg entry inh inconclusive
CCc1ccc(OCC(=O)NC(NC(=S)Nc2ccc(C)cc2C)C(Cl)(Cl)Cl)cc1 (centres undefined)	HCV inh inconclusive, HCMV antiviral -64, Marburg entry inh inconclusive, Vaccinia Venus inconclusive (no result: VACV mCherry inh)
CC(=O)O[C@H]1C(=O)[C@@]2(C)[C@H]([C@H](OC(=O)c3ccccc3)[C@]3(O)C[C@H](OC(=O)[C@H](O)[C@@H](NC(=O)c4ccccc4)c4ccccc4)C(C)=C1C3(C)C)[C@]1(OC(C)=O)CO[C@@H]1C[C@@H]2O	HCV inh inconclusive, VACV mCherry inh inconclusive, HCMV antiviral -70.4, Marburg entry inh inconclusive, Vaccinia Venus inconclusive (no result: LASV entry inh)
CCc1ccc(OCC(=O)NC(NC(=S)Nc2ccccc2OC)C(Cl)(Cl)Cl)cc1 (centres undefined)	HCV inh inconclusive, VACV mCherry inh inconclusive, HCMV antiviral -72
Cc1c(C(=O)N2CCN(c3ccc(F)cc3)CC2)sc2nc(-c3ccccc3)cn12	none (no result: VACV mCherry inh, Vaccinia Venus)
COc1ccccc1NC(=O)NC1CCCCCCC1	HCMV antiviral inconclusive
Cc1ccc(C(C[N+](=O)[O-])c2c(-c3ccccc3O)[nH][nH]c2=O)cc1 (centres undefined)	HCMV antiviral -74.7, Marburg entry inh inconclusive
CN(C)c1ccc(C=c2c3cc([N+](=O)[O-])ccc3n3c2cc(-c2ccccc2)[n+]3C)cc1	LASV entry inh 8.91µM, HCV inh inconclusive, HCMV antiviral -100.0, Marburg entry inh inconclusive
COc1cc(NC(=O)Cn2c(=O)nc(-c3ccccc3F)c3cc(Cl)ccc32)cc(OC)c1	LASV entry inh inconclusive (no result: HCV inh, Marburg entry inh)
COc1ccc2cc(/C=N/O)c(Cl)nc2c1	LASV entry inh inconclusive, HCV inh inconclusive
O=C(c1n[nH]c2c1CCCC2)N1CCC(n2c(C3CCCO3)nc3ccccc32)CC1 (centres undefined)	none (no result: LASV entry inh, HCV inh, HCMV antiviral, Marburg entry inh)
COc1ccc(CNC(=O)/C=C/c2ccco2)cc1OC	HCMV antiviral -89
COc1ccc(NC(=S)NC(NC(=O)c2cccc3ccccc23)C(Cl)(Cl)Cl)c([N+](=O)[O-])c1 (centres undefined)	HCV inh 10µM, Marburg entry inh inconclusive
CN(C)S(=O)(=O)c1cc(NC(=O)c2ccc(-n3ccnc3)c([N+](=O)[O-])c2)ccc1Cl	LASV entry inh inconclusive, HCV inh inconclusive, HCMV antiviral -71.0, Marburg entry inh inconclusive
O=C1NC(=S)NC(=O)C1=Cc1c(Cl)cccc1Cl	HCMV antiviral -61
CN(C)CCCN(CCCNC(=O)/C=N\O)Cc1ccccc1	none (no result: LASV entry inh, HCV inh, VACV mCherry inh, HCMV antiviral, Vaccinia Venus)
Cc1ccc2[nH]c(C(=O)NCc3nc(-c4cccc(NC(=O)c5cc(C)oc5C)c4)oc3C)cc2c1	none (no result: LASV entry inh, HCV inh, HCMV antiviral, Marburg entry inh)
Cc1cccc(N2CCN(CCCNC(=O)C3CCCN(c4ncnc5c4nc4n5CCCCC4)C3)CC2C)c1 (centres undefined)	LASV entry inh inconclusive, HCV inh inconclusive, HCMV antiviral inconclusive, Marburg entry inh 11.2µM, Vaccinia Venus inconclusive
Cn1c(=O)n(C)c2cc(NS(=O)(=O)c3ccc(C(C)(C)C)cc3)c(NCc3ccccc3)cc21	none (no result: HCV inh)
Cn1nc(-c2ccccn2)nc2c(=O)n(C)c(=O)nc1-2	HCV inh 2µM, HCMV antiviral -101 (no result: LASV entry inh, VACV mCherry inh, Marburg entry inh, Vaccinia Venus)
Cc1ccc2oc(=O)n(CCNC(=O)Nc3ccc(Cl)cc3)c2c1	none (no result: HCV inh)
CCCCC1(Cc2ccc([N+](=O)[O-])cc2)C(=O)N(c2ccccc2)N(c2ccccc2)C1=O	LASV entry inh inconclusive, HCV inh 13µM, VACV mCherry inh inconclusive, HCMV antiviral -98, Marburg entry inh 7.9µM, Vaccinia Venus inconclusive
